Screening data from PubChem.
Hits are enriched below; roughly 6.8% of the tested compounds scored in any of these assays.
Pf Dd2 inh = P. falciparum Dd2 growth inhibition. 2.3% of 94,000 active. activity change, % at 10 µM. SYBR Green, 72 h; active compounds read low. AID 1159554; in the data active means activity change below about -80%; inconclusive means no clear call, values can overlap the other calls
T cruzi growth-1 = blocks T. cruzi growth in NIH3T3 culture | T. cruzi beta-gal in NIH3T3, GalScreen luminescence, 90 h | inhibition, % at 8.34 µM | 5.9% of 77,000 active;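 active means mean inhibition above about 93%, with at least 55% of replicates each passing it, limit read from the data, passing the limit was not always enough; inconclusive means only one of those two conditions holds; inactive means neither condition holds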
C diff growth = blocks growth of Clostridium difficile; Clostridium difficile clinical isolate growth, OD600, 24 h; active compounds read low; growth activity, negative = inhibition, % at 16 µg/mL (by protocol); 0.25% of 86,000 active;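 active means mean growth activity at or below -80% and every replicate also at or below -80%; inconclusive means mean at or below -80% but some replicate above -80%; inactive means mean growth activity above -80%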
T cruzi growth-2 = blocks T. cruzi growth in NIH3T3 host cells | 72% of 5,600 active | inhibition, % at 8.35 µM | AID 651739 | shares compounds with T cruzi growth-1 | T. cruzi beta-gal in NIH3T3, GalScreen luminescence, 90 h;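 active means mean replicate inhibition above about 95% and at least 55% of replicates individually reaching it, limit read from the data; inconclusive means only one of the two criteria is met; inactive means neither criterion is met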
T cruzi growth-3 = Trypanosoma cruzi proliferation inhibition; shares compounds with T cruzi growth-1; T. cruzi beta-gal in NIH3T3, GalScreen luminescence, 90 h; inhibition, % at 2.09 µM; 21% of 5,600 active; AID 651740;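 active means mean inhibition above about 95%, with at least 55% of replicates also reaching it, limit read from the data; inconclusive means meets just one of the two conditions; inactive means meets neither condition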
NIH3T3 tox = kills mouse NIH/3T3 fibroblasts | shares compounds with T cruzi growth-1 | NIH/3T3 viability, CellTiter-Glo ATP luminescence, 90 h | cytotoxicity (signal decrease), % at 8.35 µM | 14% of 5,600 active | AID 651742;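 active means mean signal decrease across replicates above about 35% based on untreated-well scatter, with enough replicates individually passing, limit read from the data; inconclusive means no rule stated though some were filed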
NIH3T3 tox 2 = cytotoxicity in mouse NIH/3T3 fibroblasts | shares compounds with T cruzi growth-1 | NIH/3T3 viability, CellTiter-Glo ATP luminescence, 90 h | inhibition, % at 24.9 µM | 56% of 5,600 active;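 active means mean loss of cell viability signal at or above a set limit, and enough replicates individually reaching it; inconclusive means meets only the mean limit or only the replicate share; inactive means meets neither condition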
Hits are given with their value; – = inactive; ? = inconclusive; · = no result given.

SMILES	Pf Dd2 inh	T cruzi growth-1	C diff growth	T cruzi growth-2	T cruzi growth-3	NIH3T3 tox	NIH3T3 tox 2
O=C(Cc1cccnc1)N1CCCCN2[C@H](CO)[C@H](c3ccc(C#CC4CCCC4)cc3)[C@@H]2C1	–	111	–	–	–	–	78
CC=Cc1ccc2n(c1=O)C[C@H]1[C@H](CO)[C@@H](C(=O)N(C)C)[C@@H]2N1C (mixture of isomers)	·	–	–	·	·	·	·
O=C(Cc1ccccn1)N1CCCCN2[C@H](CO)[C@@H](c3ccc(Br)cc3)[C@H]2C1	–	105	–	–	–	–	–
O=C(Cc1cccnc1)N1CCCCN2[C@H](C1)[C@@H](c1ccc(C#CC3CCCC3)cc1)[C@@H]2CO	–	102	–	107	–	–	104
CN(C)CC#Cc1ccc([C@@H]2[C@@H](CO)N3CCCCN(C(=O)Cc4ccccn4)C[C@@H]23)cc1	–	–	–	·	·	·	·
CC=Cc1ccc2n(c1=O)C[C@@H]1[C@@H](CO)[C@H](C(=O)OC)[C@H]2N1CC1CC1 (mixture of isomers)	–	–	–	·	·	·	·
COC(=O)[C@H]1[C@H](CO)[C@H]2Cn3c(ccc(C4=CCCCC4)c3=O)[C@@H]1N2CCc1ccccc1	–	–	–	·	·	·	·
O=C(Cc1cccnc1)N1CCCCN2[C@H](CO)[C@H](c3ccc(C#CC4CC4)cc3)[C@H]2C1	–	–	–	·	·	·	·
O=C(Cc1ccccc1)N1CCCCN2[C@H](CO)[C@H](c3ccc(C#CC4(O)CCCC4)cc3)[C@H]2C1	–	100	–	–	–	–	30
CN(C)CC#Cc1ccc([C@@H]2[C@@H](CO)N3CCCCN(C(=O)Cc4ccccn4)C[C@H]23)cc1	–	114	–	–	–	–	–
O=C(Cc1ccccn1)N1CCCCN2[C@@H](CO)[C@@H](c3ccc(-c4ccccc4)cc3)[C@@H]2C1	–	113	–	?	–	–	–
CCCN1[C@@H]2Cn3c(cccc3=O)[C@H]1[C@@H](C(=O)N(C)C)[C@@H]2CO	·	–	–	·	·	·	·
CN(C)CC#Cc1ccc([C@H]2[C@@H](CO)N3CCCCN(C(=O)Cc4ccccn4)C[C@H]23)cc1	–	–	–	·	·	·	·
C=CC1CN2CCC1C[C@@H]2CO (some centres not stated)	·	·	–	·	·	·	·
CC=Cc1ccc2n(c1=O)C[C@H]1[C@H](CO)[C@@H](C(=O)O)[C@@H]2N1S(=O)(=O)c1ccccc1C (mixture of isomers)	–	–	–	·	·	·	·
CCCN1[C@@H]2Cn3c(ccc(-c4ccc(F)cc4)c3=O)[C@H]1[C@@H](C(=O)OC)[C@@H]2CO	–	–	–	·	·	·	·
CCCC#Cc1ccc([C@@H]2[C@@H](CO)N3CCCCN(C(=O)Cc4ccccn4)C[C@H]23)cc1	–	–	–	·	·	·	·
CCCC#Cc1ccc([C@H]2[C@H](CO)N3CCCCN(C(=O)Cc4ccccn4)C[C@@H]23)cc1	–	–	–	·	·	·	·
COC(=O)[C@@H]1[C@@H](CO)[C@@H]2Cn3c(cccc3=O)[C@@H]2N1CC1CC1	–	–	–	·	·	·	·
O=C(Cc1ccccc1)N1CCCCN2[C@@H](CO)[C@H](c3ccc(C#Cc4ccccc4)cc3)[C@@H]2C1	–	111	–	108	105	43	103
O=C(Cc1ccccc1)N1CCCCN2[C@H](CO)[C@@H](c3ccc(C#CC4(O)CCCC4)cc3)[C@@H]2C1	–	–	–	·	·	·	·
O=C(Cc1cccnc1)N1CCCCN2[C@H](CO)[C@H](c3ccc(C#CC4CC4)cc3)[C@@H]2C1	–	–	–	·	·	·	·
CCC(=O)N1[C@@H]2Cn3c(ccc(C4=CCCC4)c3=O)[C@H]1[C@@H](C(=O)OC)[C@@H]2CO	–	–	–	·	·	·	·
CCCNC(=O)[C@@H]1[C@@H](CO)[C@@H]2Cn3c(cccc3=O)[C@H]1N2CCC	–	–	–	·	·	·	·
O=C(Cc1cccnc1)N1CCCCN2[C@@H](CO)[C@H](c3ccc(/C=C/c4ccccc4)cc3)[C@@H]2C1	–	105	–	104	–	?	104
SMILES	Pf Dd2 inh	T cruzi growth-1	C diff growth	T cruzi growth-2	T cruzi growth-3	NIH3T3 tox	NIH3T3 tox 2
O=C(Cc1ccccn1)N1CCCCN2[C@H](CO)[C@H](c3ccc(-c4ccccc4)cc3)[C@H]2C1	–	–	–	·	·	·	·
CN(C)CC#Cc1ccc([C@@H]2[C@H](CO)N3CCCCN(C(=O)Cc4ccccn4)C[C@@H]23)cc1	–	114	–	–	–	–	–
O=C(Cc1cccnc1)N1CCCCN2[C@H](C1)[C@H](c1ccc(/C=C/c3ccccc3)cc1)[C@@H]2CO	–	–	–	·	·	·	·
COC(=O)C[C@H]1CC[C@@H]2NC[C@H](O)COC[C@H]2O1	–	105	–	–	–	–	–
O=C(Cc1ccccn1)N1CCCCN2[C@H](C1)[C@H](c1ccc(Br)cc1)[C@@H]2CO	–	–	–	·	·	·	·
O=C(Cc1ccccn1)N1CCCCN2[C@H](C1)[C@@H](c1ccc(C#Cc3ccccc3)cc1)[C@@H]2CO	–	99	–	105	–	41	104
O=C1CNC[C@H]2[C@@H](c3ccc(Br)cc3)[C@H](CO)N12	–	·	–	·	·	·	·
CC=Cc1ccc2n(c1=O)C[C@H]1[C@H](CO)[C@@H](C(=O)OC)[C@@H]2N1S(=O)(=O)c1cccc(C)c1 (mixture of isomers)	·	107	–	102	–	–	–
COC(=O)C[C@@H]1CC[C@@H]2NC[C@H](O)COC[C@H]2O1	–	–	–	·	·	·	·
O=C(Cc1cccnc1)N1CCCCN2[C@H](CO)[C@H](c3ccc(/C=C/c4ccccc4)cc3)[C@@H]2C1	–	119	–	114	102	?	79
O=C(Cc1ccccc1)N1C[C@@H]2[C@H](c3ccccc31)[C@H](CO)N2Cc1ccccc1	–	97	–	101	100	–	–
CCCC#Cc1ccc([C@@H]2[C@@H](CO)N3CCCCN(C(=O)Cc4ccccn4)C[C@@H]23)cc1	–	110	–	?	–	–	–
CCCC#Cc1ccc([C@H]2[C@H]3CN(C(=O)Cc4ccccn4)CCCCN3[C@H]2CO)cc1	–	119	–	–	–	–	–
Cc1ccccc1S(=O)(=O)N1[C@@H]2Cn3c(ccc(-c4cccnc4)c3=O)[C@H]1[C@@H](C(=O)O)[C@@H]2CO	–	–	–	·	·	·	·
C/C=C/c1ccc([C@@H]2[C@@H](CO)N3CCCCN(C(=O)Cc4cccnc4)C[C@H]23)cc1	–	–	–	·	·	·	·
CC=Cc1ccc2n(c1=O)C[C@@H]1[C@@H](CO)[C@H](C(=O)OC)[C@H]2N1CC1CCCC1 (mixture of isomers)	–	·	–	·	·	·	·
CN1[C@@H](CO)[C@@H]2c3ccccc3NC[C@@H]21	–	–	–	·	·	·	·
CCCC#Cc1ccc([C@H]2[C@@H](CO)N3CCCCN(C(=O)Cc4ccccn4)C[C@H]23)cc1	–	–	–	·	·	·	·
OC[C@H]1[C@H]2c3ccccc3NC[C@H]2N1Cc1cccnc1	–	–	–	·	·	·	·
